{"source": "PubChem BioAssay AID2530", "about": "(National Center for Advancing Translational Sciences (NCATS), 2010)", "note": "Inconclusive results are not listed. Calls of active or inactive are those of the source. Calls come from the whole dose curve; as a rule, active = well fitted inhibition curve with a large enough effect; inconclusive = small, poorly fitted or top-dose-only effect; inactive = flat fitted curve, though single readings scatter. Potency is the fitted concentration of half-maximal effect."}
{"target": "Luciferin 4-monooxygenase (Photuris pensylvanica) (UniProt Q27757)", "experiment": "Secondary Assay for Luciferase (Kinase-Glo TM) Inhibition Counterscreen;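 for activity, negative = inhibition: 0% = DMSO only and -100% = 40 µM SIB 1757 full inhibition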", "details": "Kinase-Glo luciferase enzyme, luminescence; series mostly up to 58.1 µM; activity, negative = inhibition: at the top concentration", "method": "NIH Chemical Genomics Center [NCGC] Malcolm Walkinshaw, Hugh Morgan, Linda Gilmore University of Edinburgh, UK MLPCN Grant: 1 R03 MH085697-01 NCGC Assay Overview: Luciferase (Kinase-Glo, Promega Corporation) was assayed for its ability to generate light using ATP and luciferin as substrates. The ATP concentration in the assay (10 uM) was within the linear range of enzyme activity for the assay conditions used. This assay was used as an counter screen for human pyruvate kinase M2 isoform.\nNCGC Assay Protocol Summary: Four uL of substrate mix (final concentration, 50 mM imidazole pH 7.2, 50 mM KCl, 7 mM MgCl2, 10 uM ATP, 0.01% Tween 20, 0.05% BSA) was dispensed into white 1536 well plates. Twenty-three nL of compound was delivered by a pin tool and 2 uL of luciferase detection mix (Kinase-Glo, Promega)) was added. Following 8-minute incubation at ambient temperature, luminescence was measured by a ViewLux (Perkin Elmer) at 5 seconds exposure/plate. Data were normalized to the controls for basal activity (DMSO only) and 100% inhibition (40 uM SIB 1757) and curve fitting was performed using Hill equation."}
{"smiles": "CC(=O)Nc1ccc(S(=O)(=O)Nc2ccc(C)c(C)c2)cc1", "activity, negative = inhibition": "1.73% (inactive)"}
{"smiles": "Cc1ccc(NS(=O)(=O)c2ccc3c(c2)CCCC(=O)N3)cc1C", "activity, negative = inhibition": "-3.49% (inactive)"}
{"smiles": "Cc1cc(C)n2c(Nc3ccccc3)c(-c3ccc(C)o3)nc2n1", "activity, negative = inhibition": "-1.93% (inactive)"}
{"smiles": "O=C1c2ccccc2C(=O)N1C1CCCCC1", "activity, negative = inhibition": "0.793% (inactive)"}
{"smiles": "O=c1c2ccccc2cnn1-c1nc2ccccc2[nH]1", "Potency": "2.59 µM (active)"}
{"smiles": "O=C(Nc1cccc(O)c1)C(=O)Nc1ccccn1", "Potency": "20.6 µM (active)"}
{"smiles": "O=C1CCc2cc(S(=O)(=O)Nc3ccc4c(c3)OCCO4)ccc2N1", "activity, negative = inhibition": "-1.13% (inactive)"}
{"smiles": "Nc1cc(S(=O)(=O)N2CCN(S(=O)(=O)c3ccc4c(c3)OCCO4)CC2)ccn1", "activity, negative = inhibition": "-17.1% (inactive)"}
{"smiles": "Cc1ccccc1-c1nc(-c2ccccn2)no1", "Potency": "4.61 µM (active)"}
{"smiles": "O=C1c2ccccc2C(=O)N1c1nccs1", "activity, negative = inhibition": "1.91% (inactive)"}
{"smiles": "O=C(/C=C/c1ccc2c(c1)OCO2)c1ccccn1", "Potency": "5.8 µM (active)"}
{"smiles": "O=C1c2ccccc2C(=O)N1c1cccc2ncccc12", "activity, negative = inhibition": "-0.367% (inactive)"}
{"smiles": "COc1cc(N2C(=O)c3ccccc3C2=O)c2ncccc2c1", "activity, negative = inhibition": "-2.36% (inactive)"}
{"smiles": "COc1ccccc1OC1=NS(=O)(=O)c2ccccc21", "activity, negative = inhibition": "-0.0267% (inactive)"}
{"smiles": "Cc1ccccc1N=CC1=C(O)c2ccccc2C1=O", "Potency": "11.6 µM (active)"}
{"smiles": "COc1ccc(-c2cc3nc(C)n(N)c(=O)c3s2)cc1", "Potency": "2.31 µM (active)"}
{"smiles": "Cc1ccc(NS(=O)(=O)c2cc3c(cc2Cl)CCC(=O)N3)cc1C", "activity, negative = inhibition": "-0.531% (inactive)"}
{"smiles": "Cc1c(C(=O)NC(=S)Nc2ccc(NC(=O)c3cccs3)cc2)oc2ccccc12", "activity, negative = inhibition": "-3.45% (inactive)"}
{"smiles": "O=C1c2ccccc2C(=O)N1Cc1ccncc1", "activity, negative = inhibition": "-0.589% (inactive)"}
{"smiles": "O=C1c2ccccc2C(=O)N1c1cccc2ccncc12", "activity, negative = inhibition": "0.772% (inactive)"}
{"smiles": "Cc1ccc(NS(=O)(=O)c2ccc3[nH]c(=O)[nH]c3c2)cc1C", "activity, negative = inhibition": "-1.28% (inactive)"}
{"smiles": "O=S1(=O)N=C(Oc2ccccc2)c2ccccc21", "activity, negative = inhibition": "-3.28% [at 82.8 µM] (inactive)"}
{"smiles": "Cc1ccc(NS(=O)(=O)c2ccc3c(c2)CCO3)cc1C", "activity, negative = inhibition": "2.64% (inactive)"}
{"smiles": "CC(=O)Nc1cccc(S(=O)(=O)Nc2ccc(C)c(C)c2)c1", "activity, negative = inhibition": "-3.96% (inactive)"}
{"smiles": "O=C1c2ccccc2C(=O)N1c1cccnc1", "activity, negative = inhibition": "-2.37% (inactive)"}
{"smiles": "Cc1cc(O)c(-c2cc(O)c(C)cc2O)cc1O", "activity, negative = inhibition": "-3.34% (inactive)"}
{"smiles": "Cc1nc(-c2ccc(C(=O)Nc3ccccc3F)cc2)cs1", "Potency": "11.6 µM (active)"}
{"smiles": "Cn1c(-c2ccc(Br)o2)nc2ccccc21", "Potency": "10.3 µM (active)"}
{"smiles": "CNc1cccc(S(=O)(=O)N2CCN(S(=O)(=O)c3ccc4c(c3)OCCO4)CC2)c1", "activity, negative = inhibition": "-0.612% (inactive)"}
{"smiles": "Cc1ccc(-c2cc3c(nn2)-c2ccccc2C3=O)cc1", "Potency": "5.8 µM (active)"}
{"smiles": "O=C(/C=C1\\C(=O)Nc2ccccc21)/C=C1\\C(=O)Nc2ccccc21", "activity, negative = inhibition": "-14.8% (inactive)"}
{"smiles": "O=C1c2ccccc2C(=O)N1c1cccc2cccnc12", "activity, negative = inhibition": "-0.904% (inactive)"}
{"smiles": "Cc1cc2c(s1)c1cnn(Cc3ccccc3F)c(=O)c1n2C", "Potency": "inactive"}
{"smiles": "Cc1ccc(N2C(=O)c3ccccc3C2=O)c(C)c1", "activity, negative = inhibition": "-3.43% (inactive)"}
{"smiles": "O=C1CCc2cc(S(=O)(=O)Nc3ccccc3-c3ccccc3)ccc2N1", "activity, negative = inhibition": "-0.997% (inactive)"}
{"smiles": "Cc1cccc(NS(=O)(=O)c2ccc3c(c2)CCC(=O)N3)c1", "activity, negative = inhibition": "-6.26% (inactive)"}
{"smiles": "Cc1occc1C(=O)O/N=C(\\N)c1ccccc1", "Potency": "6.51 µM (active)"}
{"smiles": "O=S(=O)(c1ccc2c(c1)OCCO2)N1CCN(S(=O)(=O)c2c(F)cccc2F)CC1", "Potency": "inactive"}
{"smiles": "O=C1c2ccccc2C(=O)N1c1ccc2ncccc2c1", "activity, negative = inhibition": "1.15% (inactive)"}
{"smiles": "CC(=O)N1CCc2cc(S(=O)(=O)Nc3ccc(C)c(C)c3)ccc21", "activity, negative = inhibition": "-18.9% (inactive)"}
